Measured values reported in PubChem BioAssay (NCATS).
Results filed as inconclusive are left out. Values without a mark were called inactive. Active and inactive are the calls of the source. Calls follow the shape of the dose curve; as a rule, active = well fitted inhibition curve with a large enough effect in the repeat runs; inconclusive = weak or mixed curves; inactive = no such curve, though single readings can be large or run the other way.
% is scaled to controls: 0 for no effect and ±100 for the full control effect; potency is read from the fitted curve at half-maximal effect.

Each compound was assayed against Cytochrome P450 2C9 (Homo sapiens) (UniProt P11712) (assay: Cytochrome P450 family 2 subfamily C member 9 (CYP2C9) small molecule antagonists: luciferase biochemical (cell-free) qHTS assay (AID 1645842; also: nearly all actives have a fitted effect of over 55% in size)). Settings: P450-Glo CYP2C9 enzyme assay, luciferin luminescence; series mostly up to 57.4 µM; activity change, negative = inhibition: at the top concentration.
Chain of Cytochrome P450 2C9 (Homo sapiens) (P11712 whole entry, looked up): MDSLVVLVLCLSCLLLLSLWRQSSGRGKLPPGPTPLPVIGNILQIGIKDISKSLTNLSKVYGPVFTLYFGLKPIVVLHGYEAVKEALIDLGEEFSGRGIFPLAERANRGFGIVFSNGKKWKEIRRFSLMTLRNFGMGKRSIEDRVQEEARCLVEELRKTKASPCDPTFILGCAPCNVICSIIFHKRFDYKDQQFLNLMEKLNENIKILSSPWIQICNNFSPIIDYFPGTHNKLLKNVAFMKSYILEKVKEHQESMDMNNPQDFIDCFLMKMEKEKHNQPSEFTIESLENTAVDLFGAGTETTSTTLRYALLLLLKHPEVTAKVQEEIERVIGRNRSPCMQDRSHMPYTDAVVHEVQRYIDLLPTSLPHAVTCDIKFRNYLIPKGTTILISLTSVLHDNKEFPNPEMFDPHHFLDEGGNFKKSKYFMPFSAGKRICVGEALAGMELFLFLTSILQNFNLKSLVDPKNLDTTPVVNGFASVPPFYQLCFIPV
Summary of the method: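 P450-Glo CYP2C9 system: proluciferin substrate with enzyme in mix containing 0.4% BSA, 10 min at room temperature, then NADPH regeneration solution added and incubated 1 h at 37C. Detection reagent stopped reaction; luminescence read after 20 min as RLU.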
`CCc1cccc(CC)c1-n1c(CC(C)C)c(C(=O)N2CCNCC2)cc(-c2nc(-c3ccc(Cl)cc3)cs2)c1=O` was tested, and the Potency was 10.7 µM (active). In the case of `Cn1c(=O)c2c(nc(OC3CCN(C(=O)C4CC4)CC3)n2CCC(C)(C)C)n(C)c1=O`, the Potency is reported as 12 µM (active). For `CCc1nnc(NC(=O)CSc2nc3c([nH]c4ccccc43)c(=O)n2-c2ccc(OC)cc2)s1`, the Potency was 4.25 µM (active). For `CCOc1ccc(S(=O)(=O)NCc2ccc3c(c2)CCN3C(=O)c2ccc(C)cc2)cc1`, the Potency was 0.301 µM (active). With `CCOc1ccc(C(=O)NCCS(=O)(=O)N2CCN(c3ccccc3F)CC2)cc1OCC` the Potency was 2.13 µM (active). For `Cc1ccc2ccc(C(Nc3ccccn3)c3ccccc3)c(O)c2n1` (centres undefined), the Potency was 2.68 µM (active). For `CCOc1ccc(NC(=O)Cn2cc(C(=O)c3ccco3)c3ccccc32)cc1`, the Potency was 4.77 µM (active). With `Cc1ccc(Cn2c(SCc3ccc(C(=O)N4CCCCCC4)cc3)nc3ccncc32)cc1` the “activity change, negative = inhibition” value was -0.447%. For `COc1ccc(Cn2c(CCC(=O)Nc3cc(C)cc(C)c3)nc3cccnc32)cc1`, the Potency was 6.74 µM (active). `COc1ccc(NC(=O)c2cnc[nH]2)cc1S(=O)(=O)Nc1ccc(Br)cc1` was tested, and the Potency was 10.7 µM (active). `COc1ccc(CNC(=O)C2CCCN(c3nnc(C)c4c(C)n(-c5ccc(C)cc5)nc34)C2)cc1` (centres undefined) was tested, and the Potency was 2.68 µM (active). `Cc1ccccc1C(=O)Nc1cccc(-c2nc3cccnc3s2)c1` was tested, and the Potency was 6.74 µM (active). In the case of `Nc1nc(N)c(S(=O)(=O)c2ccccc2)c(Nc2ccc(Br)cc2)n1`, the Potency is reported as 4.77 µM (active). For `COc1cc(C(c2c(C)[nH][nH]c2=O)c2c(C)[nH][nH]c2=O)ccc1OC(=O)c1ccccc1OC`, the Potency was 8.49 µM (active). With `COc1cccc(CNC(=O)C2CCCN(c3nn4cc(-c5ccc(C)cc5)nc4s3)C2)c1` (centres undefined) the Potency was 2.39 µM (active). For `COc1ccccc1NC(=O)Cc1c(C(=O)O)[nH]c2ccc(Cl)cc12`, the “activity change, negative = inhibition” value was 20.5%. With `COC(=O)c1c(SCC(=O)Nc2cc(C)cc(C)c2)[nH]c2ccccc2c1=O` the Potency was 21.3 µM (active). In the case of `CCOC(=O)N1CCc2c(sc3c2c(=O)n(CCc2ccccc2)c(=O)n3CC(=O)Nc2cccc(C)c2)C1`, the Potency is reported as 1.69 µM (active). In the case of `COCCn1c(SCC(=O)Nc2ccc(F)c(Cl)c2)nc2c(oc3ccccc32)c1=O`, the Potency is reported as 0.952 µM (active). For `Oc1c(C(Nc2ccccn2)c2ccccc2F)ccc2cccnc12` (centres undefined), the Potency was 19 µM (active). With `COc1ccc(NC(=O)CSc2nc3ccccc3n2Cc2cccc(OC)c2)cc1` the Potency was 2.68 µM (active). With `COc1ccccc1NC(=O)CSc1oc(-c2cccs2)nc1S(=O)(=O)c1ccc(Br)cc1` the Potency was 0.425 µM (active). `Cc1ccc(S(=O)(=O)NC2CCC(C(C)(C)C)CC2)cc1` (centres undefined) was tested, and the Potency was 2.68 µM (active). With `Cc1ccccc1C(=O)Nc1sc2c(c1C(=O)O)CCC(C(C)(C)C)C2` (centres undefined) the “activity change, negative = inhibition” value was -23.7%. With `COc1ccc(C(C)=O)cc1CSc1nc(NCc2ccccc2)c2ccccc2n1` the Potency was 2.13 µM (active). For `C=CC(C)(O)CCC=C(C)CCC=C(C)C` (centres undefined), the Potency was 21.3 µM (active). In the case of `Cc1nc2c3ccccc3nc(NNC(=O)CCC(=O)N3CCN(c4cccc(Cl)c4)CC3)n2n1`, the Potency is reported as 12 µM (active). `COc1ccc(NC(=O)CSc2ncc(-c3ccc(Cl)cc3)[nH]2)cc1OC` was tested, and the Potency was 0.849 µM (active). With `CCOc1cc(C(=O)Nc2ccc(-c3nc4ncccc4o3)cc2C)cc(OCC)c1OCC` the Potency was 7.56 µM (active). For `Cc1cccc(NC(=O)Cn2c(=O)n(Cc3ccc(C(=O)NCc4ccc5c(c4)OCO5)cc3)c(=O)c3ccccc32)c1`, the “activity change, negative = inhibition” value was 4.29%. In the case of `CC(=O)C1=C(c2ccc(Cl)c(Cl)c2)N(C(C)=O)n2cnnc2S1`, the Potency is reported as 2.39 µM (active). In the case of `CCC(Sc1nc2ccccc2c2nc(CCn3cncc3C)nn12)C(=O)Nc1cccc(OC)c1` (centres undefined), the Potency is reported as 1.9 µM (active). With `Cc1cc(C)c(Cn2c3ccccc3c3cnn(CC(=O)NCc4ccccn4)c(=O)c32)c(C)c1` the Potency was 10.7 µM (active). `Cc1cccc(NC(c2ccccc2C)c2ccc3ccc(C)nc3c2O)n1` (centres undefined) was tested, and the Potency was 6.74 µM (active). `Cc1cccc2nc(-c3ccccn3)c(Nc3ccccc3)n12` was tested, and the Potency was 1.2 µM (active). With `O=c1c2c(on1Cc1ccccc1)CCNCC2` the Potency was 10.7 µM (active). In the case of `Cc1cccc(Cc2c(C)nc3c(-c4ccccc4)c(C)[nH]n3c2=O)c1`, the “activity change, negative = inhibition” value is reported as -11.2%. With `CCOc1cc(C(Nc2cc(C)ccn2)c2ccc3cccnc3c2O)ccc1OC` (centres undefined) the Potency was 12.6 µM (active). With `COc1cccc(-c2cc(F)ccc2[C@H]2Cc3nc(N)nc(C)c3C(=O)N2)n1` the Potency was 6.74 µM (active).
